In PubChem BioAssay (Tox21):
Values joined by “and” are separate entries in the source; they are usually repeats but may differ in a detail not shown here. Equal values may be shown once. Unmarked numbers belong to inactive results. Results filed as inconclusive are left out. Where a call stands in place of a potency, no number is given. Active and inactive are the calls of the source. Unless noted, the call rests on the fitted dose curve; in most records, active means well fitted curve in the direction sought with a large enough effect in the repeat runs; inconclusive means weak or mixed curves; inactive means no such curve, though single readings can be large; an effect the other way counts as inactive or inconclusive.

Assays:
[1] = qHTS assay to test for compound auto fluorescence at 535 nm (green) in HEK293 cells (AID 720680)
[2] = qHTS assay to test for compound auto fluorescence at 460 nm (blue) in HEK293 cell free culture (AID 720681)
In short: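 Blue fluorescence (Ex 405/Em 460 nm, triamterene-equivalent) was read immediately after pin transfer of compound or DMSO into medium (DMEM, 10% FBS) without cells.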

[3] = qHTS assay to test for compound auto fluorescence at 535 nm (green) in HEK293 cell free culture (AID 720682)
In short: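 Read-out: 485/535 nm fluorescence intensity, calibrated against fluorescein. Medium only (DMEM + 10% FBS, no cells); test compound or DMSO vehicle added by pintool before plate reading.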

[4] = qHTS assay to test for compound auto fluorescence at 590 nm (red) in HEK293 cell free culture (AID 720683)
In short: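 Red-channel autofluorescence of compounds in culture medium (DMEM, 10% FBS), no cells, measured at 540/590 nm. Rose Bengal sodium is the reference fluorophore for equivalence.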

[5] = qHTS assay to test for compound auto fluorescence at 590 nm (red) in HepG2 cell free culture (AID 720684)
In short: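 Steps: dispense MEM/10% FBS medium, no cells; pin compound or DMSO vehicle; read red channel, Ex/Em 540/590 nm. Output given as Rose Bengal sodium equivalents.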

[6] = qHTS assay to test for compound auto fluorescence at 460 nm (blue) in HepG2 cell free culture (AID 720685)
In short: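 Compound (23 nL) or DMSO pinned into cell-free MEM with 10% FBS; blue fluorescence read at 405/460 nm excitation/emission, expressed as auto-fluorescence equivalency to triamterene.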

[7] = qHTS assay to test for compound auto fluorescence at 535 nm (green) in HepG2 cell free culture (AID 720686)
[8] = qHTS assay to test for compound auto fluorescence at 460 nm (blue) in HepG2 cells (AID 720687)
In short: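 Blue-channel autofluorescence (Ex/Em 405/460 nm, triamterene-equivalent) was measured after 1 hr compound exposure at 37 C, 5% CO2. Cells were HepG2, plated overnight at 37 C in MEM plus 10% FBS.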

[9] = qHTS assay to identify small molecule antagonists of the glucocorticoid receptor (GR) signaling pathway - cell viability counter screen (AID 720693); further: nearly all actives have a fitted effect of over 55% in size
[10] = qHTS assay for identifying genotoxic compounds that show differential cytotoxicity against isogenic chicken DT40 cell lines with known DNA damage response pathways - wild type cell line (AID 743012); further: nearly all actives have a fitted effect of over 60% in size; further: potency means the concentration at half of the fitted maximal effect
In short: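 Parental DNA repair-proficient DT40 cells, 300 per well, were pre-incubated ~0.5 h at 37 C/5% CO2, pin-dosed with compounds in DMSO, then incubated 40 h. Viability was read as CellTiter-Glo luminescence after 30 min at room temperature.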

[11] = qHTS assay for identifying genotoxic compounds that show differential cytotoxicity against isogenic chicken DT40 cell lines with known DNA damage response pathways - Rev3 mutant cell line (AID 743014); further: nearly all actives have a fitted effect of over 55% in size; further: potency means the concentration at half of the fitted maximal effect
[12] = qHTS assay for identifying genotoxic compounds that show differential cytotoxicity against isogenic chicken DT40 cell lines with known DNA damage response pathways - Rad54/Ku70 mutant cell line (AID 743015); further: nearly all actives have a fitted effect of over 60% in size; further: potency means the concentration at half of the fitted maximal effect
[13] = qHTS assay to identify small molecule antagonists of the androgen receptor (AR) signaling pathway - cell viability counter screen (AID 743033; further: nearly all actives have a fitted effect of over 45% in size)
[14] = qHTS assay to identify small molecule antagonists of the androgen receptor (AR) signaling pathway using the MDA cell line - cell viability counter screen (AID 743041; further: nearly all actives have a fitted effect of over 45% in size)
In short: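 Cells were plated at 3,000 per well and left 5 h. Compounds in DMSO were then pinned in, followed by R1881. After 16 h at 37C, CellTiter-Fluor fluorescence gave viability.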

[15] = target: Glucocorticoid receptor (Homo sapiens) (UniProt P04150); assay: qHTS assay to identify small molecule antagonists of the glucocorticoid receptor (GR) signaling pathway (AID 720692; active means well fitted inhibition curve with a large enough effect in the signal ratio in the repeat runs, not every such curve was filed as active; the % refers to the signal ratio; further: potency means the concentration at half of the fitted maximal effect)
Chain of Glucocorticoid receptor (Homo sapiens) (P04150 whole entry, looked up): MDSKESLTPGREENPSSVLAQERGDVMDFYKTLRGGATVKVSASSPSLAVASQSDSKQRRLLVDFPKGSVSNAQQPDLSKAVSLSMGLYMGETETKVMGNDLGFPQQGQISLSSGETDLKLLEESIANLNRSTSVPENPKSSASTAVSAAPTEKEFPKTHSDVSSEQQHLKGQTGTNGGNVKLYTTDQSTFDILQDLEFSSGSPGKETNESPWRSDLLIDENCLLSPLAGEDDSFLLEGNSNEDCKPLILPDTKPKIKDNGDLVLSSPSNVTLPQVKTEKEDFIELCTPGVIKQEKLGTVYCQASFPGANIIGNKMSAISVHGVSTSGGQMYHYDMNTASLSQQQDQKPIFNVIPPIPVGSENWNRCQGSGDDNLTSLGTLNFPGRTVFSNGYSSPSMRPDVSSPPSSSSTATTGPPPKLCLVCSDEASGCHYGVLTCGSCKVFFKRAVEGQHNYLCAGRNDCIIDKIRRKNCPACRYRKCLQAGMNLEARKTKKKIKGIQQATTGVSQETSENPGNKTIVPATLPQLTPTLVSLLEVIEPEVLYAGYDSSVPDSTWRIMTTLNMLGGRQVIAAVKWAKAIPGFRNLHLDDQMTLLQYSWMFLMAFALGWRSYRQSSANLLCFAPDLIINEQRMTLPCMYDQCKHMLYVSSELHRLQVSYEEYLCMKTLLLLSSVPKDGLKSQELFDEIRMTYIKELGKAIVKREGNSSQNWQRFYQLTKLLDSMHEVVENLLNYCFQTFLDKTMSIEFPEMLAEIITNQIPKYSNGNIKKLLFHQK
In short: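 GR-bla HeLa cells (beta-lactamase reporter under glucocorticoid response element) were pre-plated 4 h at 37 C, treated with compounds plus 5 nM dexamethasone (final) for 18 h, then read by LiveBLAzer B/G FRET fluorescence after 2 h.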

[16] = target: Androgen receptor (Homo sapiens) (UniProt P10275); assay: qHTS assay to identify small molecule antagonists of the androgen receptor (AR) signaling pathway (AID 743035; active means well fitted inhibition curve with a large enough effect in the signal ratio in the repeat runs, not every such curve was filed as active; the % refers to the signal ratio)
Chain of Androgen receptor (Homo sapiens) (P10275 whole entry, looked up): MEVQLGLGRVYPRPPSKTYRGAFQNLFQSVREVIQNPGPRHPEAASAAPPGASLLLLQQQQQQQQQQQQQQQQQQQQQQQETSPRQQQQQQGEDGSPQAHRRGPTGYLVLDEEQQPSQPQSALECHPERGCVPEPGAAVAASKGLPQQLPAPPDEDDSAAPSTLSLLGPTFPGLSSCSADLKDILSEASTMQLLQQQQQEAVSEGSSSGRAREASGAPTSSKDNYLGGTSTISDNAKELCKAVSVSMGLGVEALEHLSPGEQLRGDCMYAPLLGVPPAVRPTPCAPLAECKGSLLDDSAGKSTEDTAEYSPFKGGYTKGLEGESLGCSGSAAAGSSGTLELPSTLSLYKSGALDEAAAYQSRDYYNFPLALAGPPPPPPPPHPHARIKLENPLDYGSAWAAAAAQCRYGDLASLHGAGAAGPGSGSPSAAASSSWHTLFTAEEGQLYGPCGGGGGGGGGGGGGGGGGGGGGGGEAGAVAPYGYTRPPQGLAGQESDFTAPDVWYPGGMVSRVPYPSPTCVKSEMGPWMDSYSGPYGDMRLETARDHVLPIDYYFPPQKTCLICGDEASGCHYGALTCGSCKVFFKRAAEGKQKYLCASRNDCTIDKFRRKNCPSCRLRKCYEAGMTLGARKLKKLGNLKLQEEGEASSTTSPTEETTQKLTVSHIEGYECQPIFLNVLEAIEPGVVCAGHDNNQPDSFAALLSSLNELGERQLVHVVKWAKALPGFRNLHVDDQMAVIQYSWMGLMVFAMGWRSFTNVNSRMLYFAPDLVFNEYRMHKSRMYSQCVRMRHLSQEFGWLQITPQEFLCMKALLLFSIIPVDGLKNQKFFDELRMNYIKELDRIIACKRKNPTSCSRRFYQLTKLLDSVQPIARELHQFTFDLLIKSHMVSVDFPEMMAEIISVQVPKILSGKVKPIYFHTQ
In short: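 HEK293 cells stably carrying a UAS-driven beta-lactamase reporter (AR-UAS-bla GripTite) were plated for 4 h at 37C, then given compound and the agonist R1881 and incubated 16 h. Reporter activity was read by LiveBLAzer B/G FRET fluorescence after 2 h at room temperature.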

[17] = target: Androgen receptor (Homo sapiens) (UniProt P10275); assay: qHTS assay to identify small molecule agonists of the androgen receptor (AR) signaling pathway (AID 743036; active means well fitted activation curve with a large enough effect in the signal ratio in the repeat runs, with a control signal flat, not every such curve was filed as active; the % refers to the signal ratio)
In short: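 HEK293 cells stably carrying a UAS-driven beta-lactamase reporter (GeneBLAzer AR-UAS-bla-GripTite) were plated at 2,000 cells/well, rested 4 h at 37C, then exposed to compounds in DMSO for 16 h. LiveBLAzer B/G FRET substrate was added for 2 h at room temperature; fluorescence read.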

[18] = target: Androgen receptor (Homo sapiens) (UniProt P10275); assay: qHTS assay to identify small molecule agonists of the androgen receptor (AR) signaling pathway using the MDA cell line (AID 743040; further: nearly all actives have a fitted effect of over 20% in size; further: potency means the concentration at half of the fitted maximal effect)
In short: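 Cells plated, 5 h at 37C/0% CO2; compound or DMSO pinned; 16 h at 37C; ONE-Glo added; luminescence measured after 30 min at room temperature. Reporter line: MDA-kb2 with MMTV-luciferase responsive to AR and GR.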

[19] = target: Androgen receptor (Homo sapiens) (UniProt P10275); assay: qHTS assay to identify small molecule antagonists of the androgen receptor (AR) signaling pathway using the MDA cell line (AID 743042; further: nearly all actives have a fitted effect of over 55% in size)
In short: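 Antagonist mode: compounds plus R1881 agonist added to MDA-kb2 AR-luc cells, incubated 16 h at 37C. Luciferase reporter luminescence quantified, with multiplexed CellTiter-Fluor readout for cell viability.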

[20] = target: Glucocorticoid receptor (Homo sapiens) (UniProt P04150); assay: qHTS assay to identify small molecule agonists of the glucocorticoid receptor (GR) signaling pathway (AID 720691; active means well fitted activation curve with a large enough effect in the signal ratio in the repeat runs, not every such curve was filed as active; the % refers to the signal ratio)
In short: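 GR-bla HeLa cells (beta-lactamase reporter under glucocorticoid response element) were plated 4 h at 37 C/5% CO2, given compounds in DMSO, and incubated 18 h at 37 C. LiveBLAzer B/G FRET substrate was added for 2 h at room temperature, then fluorescence intensity read.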

Structure (SMILES)	outcome [1]	outcome [2]	outcome [3]	outcome [4]	outcome [5]	outcome [6]	outcome [7]	outcome [8]	outcome [9]	Potency [10]	Potency [11]	Potency [12]	outcome [13]	Potency [14]	Potency [15]	Potency [16]	outcome [17]	Potency [18]	outcome [19]	Potency [20]
C=CCCCCCCCCC(=O)OCC	inactive	inactive	inactive	inactive	inactive	inactive	inactive	inactive	inactive	inactive	inactive	inactive	inactive	inactive	–	–	–	–	–	–
CCOC(=O)COc1cc(-n2ncc(C(F)(F)F)c(C)c2=O)c(F)cc1Cl	inactive	inactive	inactive	inactive	inactive	inactive	inactive	inactive	inactive	–	inactive	–	–	inactive	inactive	inactive	inactive	inactive	inactive	–
CC(=O)Oc1cccc(C)c1	inactive	inactive	inactive	inactive	inactive	inactive	inactive	–	inactive	–	inactive	inactive	inactive	–	–	–	–	–	–	–
CN(C)CCCN(C)CCCN(C)C	inactive	inactive	inactive	inactive	–	inactive	inactive	inactive	inactive	–	inactive	inactive	inactive	–	inactive	–	–	–	–	inactive
O=CN(CCO)CCO	inactive	inactive	inactive	inactive	inactive	inactive	inactive	–	inactive	–	inactive	–	inactive	inactive	–	–	–	–	–	–
c1ccc(Cc2ccccc2)cc1	inactive	inactive	inactive	inactive	–	inactive	inactive	inactive	inactive	inactive	inactive	inactive	–	inactive	inactive	–	–	–	–	inactive
C1CCC2(CCCCO2)OC1	inactive	inactive	inactive	inactive	inactive	inactive	inactive	–	inactive	inactive	inactive	inactive	inactive	inactive	inactive	–	–	–	–	inactive
CCCn1cc[n+](C)c1C	inactive	inactive	inactive	inactive	inactive	inactive	inactive	inactive	inactive	–	–	–	–	inactive	–	–	–	–	–	–
Cc1cccc(C)c1NC(=O)CC12CCCN1CCC2	inactive	inactive	inactive	inactive	inactive	inactive	inactive	–	inactive	inactive	inactive	inactive	–	inactive	inactive	–	–	–	–	inactive
CNCCO	inactive	inactive	inactive	inactive	inactive	inactive	inactive	inactive	inactive	–	–	inactive	inactive	inactive	–	–	–	–	–	–
C=CCOCC(O)CO (centres undefined)	inactive	inactive	inactive	inactive	–	inactive	inactive	inactive	inactive	–	–	inactive	inactive	inactive	inactive	–	–	–	–	inactive
O=S(=O)(O)c1cccc(S(=O)(=O)O)c1	inactive	inactive	inactive	inactive	inactive	inactive	inactive	inactive	inactive	inactive	–	inactive	–	inactive	–	inactive	–	inactive	inactive	–
CC(C)(C)C(=O)c1ccccc1	inactive	inactive	inactive	inactive	inactive	inactive	inactive	–	inactive	inactive	inactive	–	inactive	inactive	inactive	–	–	–	–	–
CCCCCCCCCC[N+](C)(C)[O-]	inactive	inactive	inactive	inactive	inactive	inactive	inactive	–	inactive	24.3 µM (active)	–	–	inactive	inactive	–	inactive	–	inactive	inactive	–
FB(F)F	inactive	inactive	inactive	inactive	–	inactive	inactive	inactive	inactive	inactive	inactive	inactive	inactive	–	inactive	–	–	–	–	inactive
CC(=O)O[C@@]12CO[C@@H]1C[C@H](O)[C@@]1(C)C(=O)[C@H](O)C3=C(C)[C@@H](OC(=O)[C@H](O)[C@@H](NC(=O)OC(C)(C)C)c4ccccc4)C[C@@](O)([C@@H](OC(=O)c4ccccc4)[C@H]21)C3(C)C	inactive	inactive	inactive	inactive	inactive	inactive	inactive	–	inactive	0.0017 µM (active)	1.7 nM (active) and 1.9 nM (active)	0.0027 µM (active)	inactive	–	10.7 µM (active)	–	–	inactive	inactive	inactive
C=CC(=O)OCCCl	inactive	inactive	inactive	inactive	inactive	inactive	inactive	inactive	inactive	–	–	–	inactive	–	–	–	–	–	–	–
CC(C)(C#N)Nc1nc(Cl)nc(NC2CC2)n1	inactive	inactive	inactive	inactive	inactive	inactive	inactive	–	inactive	inactive	–	–	–	inactive	–	–	–	–	–	–
CC(=O)N1C[C@H](O)C[C@H]1C(=O)O	inactive	inactive	inactive	inactive	–	inactive	inactive	inactive	inactive	inactive	–	–	–	inactive	inactive	inactive	–	26.6 µM (active)	inactive	inactive
CCCCCC(=O)OCCc1ccccc1	inactive	inactive	inactive	inactive	–	inactive	inactive	inactive	inactive	inactive	inactive	inactive	inactive	–	inactive	–	–	–	–	inactive
CC(=O)N[C@H]1[C@H]([C@H](O)[C@H](O)CO)OC(C(=O)O)=C[C@@H]1N=C(N)N	inactive	inactive	inactive	inactive	inactive	inactive	inactive	–	inactive	inactive	inactive	inactive	–	inactive	inactive	inactive	inactive	inactive	inactive	–
NC(=O)N1c2ccccc2CC(=O)c2ccccc21	inactive	inactive	inactive	inactive	inactive	inactive	inactive	inactive	inactive	5.96 µM (active)	–	–	inactive	inactive	–	–	–	–	–	–
CCCCCC(C)N (centres undefined)	inactive	inactive	inactive	inactive	inactive	inactive	inactive	–	inactive	inactive	inactive	inactive	inactive	inactive	inactive	inactive	–	inactive	inactive	inactive
CCCCCCCCCCCCSC	inactive	inactive	inactive	inactive	–	inactive	inactive	inactive	inactive	–	–	–	inactive	inactive	inactive	–	–	–	–	inactive
CCC1C(=O)OCC1Cc1cncn1C (centres undefined)	inactive	inactive	inactive	inactive	inactive	inactive	inactive	inactive	inactive	–	inactive	inactive	–	–	–	–	–	–	–	–
